HT1080NT lethal – kills 2HG-producing HT-1080-NT fibrosarcoma cells; AID 686970; Potency, µM (series often up to 46.1 µM), inactives show top-dose activity, negative = less viability, actives largely listed as cytotoxic; HT-1080-NT fibrosarcoma viability, CellTiter-Glo ATP luminescence, 48 h; 360,000 compounds, 1.6% hits;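 note: NT is the 2HG producing partner of a matched IDH1 knockdown line; potency is the fitted concentration of half-maximal effect; 0% = DMSO-treated cells and -100% = media-only wells without cells; nearly all actives have a fitted effect of over 55% in size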
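Toxicity toward the 2HG-producing NT line was scored as %Activity, normalised to DMSO and no-cell wells, from CellTiter-Glo luminescence after 48 hours' treatment.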
TDP1 cell CPT – growth inhibition of DT40 Tdp1-/-;hTDP1 cells with camptothecin (screen for TDP1 inhibitors); chicken DT40 Tdp1-/-;hTDP1 cells + 20 nM CPT, ATP luminescence, 48 h; Potency, µM (titrated, usually from 46.2 µM), for the others: at the highest dose activity change, negative = growth inhibition, hits mostly inhibitors; 420,000 compounds, 12% hits; note: potency is the fitted concentration of half-maximal effect; nearly all actives have a fitted effect of over 55% in size
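Chicken DT40 Tdp1-/- cells complemented with human TDP1, 400 cells/well, exposed to compounds plus 20 nM camptothecin for at least 48 h at 37 C; viability read as ATP content by CellTiter-Glo luminescence.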
IL-1B inflam inh – blocks inflammasome-driven IL-1 beta release; 360,000 compounds, 4.7% hits; activity change, % at 57.5 µM; AID 743279; THP-1 LPS/ATP IL-1B secretion, AlphaLISA, 16 h; active compounds read low; in the data active = activity change below about -50%; inconclusive = mostly about -30% to -49%
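Secreted IL-1B measured by AlphaLISA bead assay after 16 h compound exposure of THP-1 cells; compounds (final up to 57.5 uM) added 1 h before LPS (250 ng/mL) and ATP (1.25 mM) stimulation; lower signal means less secretion.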
HT1080 IDH1KD tx – kills HT-1080 cells with IDH1 knockdown. Potency, µM (highest dose often 46.1 µM), inactives show at the highest dose activity, negative = toxicity, actives largely listed as cytotoxic. 360,000 compounds, 2% hits. HT-1080 IDH1 knockdown viability, ATP luminescence, 48 h;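 note: potency is the fitted concentration of half-maximal effect; 0% = DMSO wells and -100% = cell-free medium wells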
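CellTiter-Glo luminescence after 48 h compound exposure at 37 degrees C of IDH1-knockdown HT-1080 cells in 5% FBS RPMI. %Activity scaled between DMSO wells and cell-free media wells, with curves fitted and assigned curve classes.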
TDP1 cell noCPT – qHTS for Inhibitors of human tyrosyl-DNA phosphodiesterase 1 (TDP1): qHTS in cells in absence of CPT. DT40 Tdp1-/- hTDP1 cells, no CPT, ATP luminescence, 48 h. Potency, µM (highest dose often 46.2 µM), without a hit: at the top dose activity change, negative = growth inhibition, hits mostly inhibitors. 420,000 compounds, 15% hits. AID 686978, 2013; note: potency is the fitted concentration of half-maximal effect; nearly all actives have a fitted effect of over 55% in size
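Camptothecin absent (DMSO only). Human TDP1-complemented DT40 knockout cells, 400 cells/well, 37 °C for minimum 48 hr; ATP measured via CellTiter-Glo, 30 min dark incubation, luminescence.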
* marks the source's active call; other numbers are inactive results; u = inconclusive; x = no result shown; ! = not confirmed by another sample; [ ] = another dose, or the depositor's remark. Shown are actives, neighbours in structure and some others; about 19% of the full set was active somewhere. Unless noted, calls come from the whole dose curve; as a rule, active = well fitted curve in the direction sought with a large enough effect; inconclusive = small, poorly fitted or top-dose-only effect, or another doubt; inactive = no such curve, though single readings can be large; an effect the other way counts as inactive or inconclusive. Unless noted, % is set by controls: 0 for no effect and ±100 for the full control effect.

SMILES | HT1080NT lethal | TDP1 cell CPT | IL-1B inflam inh | HT1080 IDH1KD tx | TDP1 cell noCPT
O=C(CCl)Nc1cccc(-c2cnc3ccccc3n2)c1 | u | 2.9µM* | -96* | u | 2.3µM*
O=C(COC(=O)c1ccccc1Cl)Nc1cccc(S(=O)(=O)N2CCCCC2)c1 | -4% | -23% | 6 | 4% | u
CCOC(=O)CNC(=O)CNC(=O)c1ccc(OCC(C)C)cc1 | 0% | u | 24 | 6% | 21µM*
O=C(NC12CC3CC(CC(C3)C1)C2)C1CC(=O)N(c2ccccc2)C1 (configuration not stated) | -1% | -19% | 13 | -2% | -28%
O=C(NCCc1nc2ccccc2n1Cc1ccc(Cl)cc1Cl)c1ccco1 | x | 1.8µM* | x | x | 1.8µM*
CC(CCC(C)C(C)(C)C)[C@@H]1CC[C@H]2C3C[C@H](OS(O)(=S)=S)[C@H]4C[C@H](OS(O)(=S)=S)[C@@H](OS(O)(=S)=S)C[C@]4(C)[C@H]3CC[C@]12C (some centres not stated) (tested in a mixture with another compound) | 9.2µM* | u | -76* | u | u
CCCCC[C@H]1CN(CCc2ccccc2)C(=O)[C@@H]1CC(=O)NCc1ccc(OC)cc1 | -4% | u | -78* | -3% | 18µM*
C[C@@H]1CCCCCCCCC(=O)OCCN(C(=O)OC(C)(C)C)[C@H](C)CCCCCCCCC(=O)OCCN(C(=O)OC(C)(C)C)[C@H](C)CCCCCCCCC(=O)OCCN1C(=O)OC(C)(C)C | 13% | -4% | 8 | 10% | -8%
O=C1C2CCCN2C(=S)N1c1ccc(Cl)cc1 (configuration not stated) | 16% | -28% | -14 | 7% | u
Nc1ccc[n+](CC(=O)c2ccc(F)cc2)c1 | x | 14µM* | x | x | 10µM*
CCCCNC(=S)Nc1ccc(SC(F)F)cc1 | u | -12% | -105* | u | u
O=C(NNC(=O)c1ccc([N+](=O)[O-])cc1)c1ccc(Br)cc1 | -4% | -47% | -11 | -3% | -25%
Fc1ccc(COc2ccccc2CNCc2ccncc2)cc1 | 0% | u | -4 | 2% | 26µM*
CN(C)C(=O)/C(C#N)=C\c1cc(Br)c(Sc2ccc(Cl)cc2)o1 | -18% | u | -94* | 5% | 15µM*
Cc1ccc(C)c(N2CCN(C3CCCC(C)C3)CC2)c1 (configuration not stated) | -2% | u | -14 | -12% | u
COc1ccc(N2C(=O)CN(Cc3cc(OC)c(OC)c(OC)c3)C2=S)cc1 | -2% | 16µM* | 8 | -23% | 23µM*
CCOC(=O)[C@]12CCC=C1N(Cc1ccccc1)C(=O)[C@H](CC(=O)NCC1CCCCC1)C2 | 7% | -18% | -25 | 8% | u
CC(=O)N(C)C[C@H]1Oc2ncc(Br)cc2C(=O)N([C@H](C)CO)C[C@@H]1C | -14% | 6% | 17 | 0% | -1%
Cc1nc(C)c(C(=O)N(c2ccccc2F)C(C(=O)NCC2CCCO2)c2ccccc2)s1 (configuration not stated) | 15% | 26µM* | -6 | 10% | u
Cc1cc(Cl)c(S(=O)(=O)NC2CCCC2)cc1OCC(N)=O | 0% | -1% | -4 | 4% | -29%
COc1ccccc1NS(=O)(=O)c1ccc(N/N=C/C=C/c2ccccc2[N+](=O)[O-])c([N+](=O)[O-])c1 | -5% | -11% | 3 | 1% | u
C/C(=N\NC(=S)NC(C)C)c1ccc2c(c1)OCCO2 | 10% | 1.3µM* | -79* | -3% | 6.5µM*
COc1cc(/C=c2\[nH]c(=O)/c(=C/c3cc(OC)c(OC)c(OC)c3)[nH]c2=O)cc(OC)c1OC | x | -4% | x | x | u
CCN(C(=O)c1cn(C)c(=O)c2cc(OC)c(OC)cc12)c1ccccc1C | 1% | 8% | 27 | 4% | -11%
CCc1ccc(S(=O)(=O)Nc2ccc3c(c2)sc(=O)n3C)cc1 | x | 21µM* | x | x | 15µM*
SMILES | HT1080NT lethal | TDP1 cell CPT | IL-1B inflam inh | HT1080 IDH1KD tx | TDP1 cell noCPT
CC(Sc1nnc(CN2CCCC2)n1Cc1ccccc1)C(=O)Nc1ccccc1 (configuration not stated) | 2% | -10% | 20 | 3% | -5%
CCN(CCCc1ccccc1)CCCc1ccccc1 | u | 10µM*! | -18 | u | 23µM*!
O=C(/C=C/c1cccs1)NCc1ccccc1 | 16% | -13% | 0 | 13% | -10%
CC(=O)N[C@@H](Cc1c[nH]c2ccccc12)C(=O)OCC(=O)Nc1cc(C)on1 | 17% | -13% | -3 | 12% | -10%
COc1cc(OC)cc(C(=O)N[C@H](C(=O)Nc2ccc(S(=O)(=O)N(C)C)cc2)C(C)C)c1 | -14% | 3% | -27 | -13% | u
CCOC(=O)C1CCN(c2cc(C)nc3ccc(OC)cc23)CC1 | -3% | u | -17 | -27% | 16µM*
CCn1c(=O)c(C(C)=O)nc2ccccc21 | 10% | -9% | 0 | 4% | -10%
Cc1ccc(C)c(N2CCN(c3nc4ccccc4c(=O)n3Cc3ccccc3)CC2)c1 | 1% | -20% | -5 | -3% | -18%
CC(C)CC(=O)NC(=S)Nc1ccc(S(=O)(=O)NC(C)(C)C)cc1 | -15% | u | -6 | -12% | 23µM*
O=C(CCSc1ccccc1)Nc1nc2c(s1)CCCC2 | -11% | u | -4 | u | 10µM*
O=C(COc1ccc2cc(Br)ccc2c1)N1CCOCC1 | 0%[9.24 µM] | 15µM* | -13 | 4% | u
Cc1cccc(C)c1Nc1c(-c2ccc(O)cc2)nc2sccn12 | x | 6.5µM* | x | x | 7.3µM*
Cc1cc(N2CCN(Cc3cn(C)nc3-c3ccccc3F)CC2)cc(C)n1 | u | 5.8µM* | u | u | 5.8µM*
CC(=O)c1cccc(-c2ccnc3c2CC(C(=O)Nc2ccc(Cl)c(C(F)(F)F)c2)O3)c1 (configuration not stated) | -20% | 21µM* | 94 | u | u
CC(C)(C)OC(=O)NCc1ccc(CNC(=O)c2[nH]cnc2C(=O)NCC(=O)OCc2ccccc2)cc1 | -27% | u | -1 | -23% | u
COc1ccc(NC(=O)Cn2c(=O)n(CC3CCCO3)c(=O)c3cc(OC)c(OC)cc32)cc1OC (configuration not stated) | -5% | 5% | -10 | 0% | 2%
Nc1cc(=O)[nH]c(SCC(=O)Nc2cc(S(=O)(=O)N3CCCCC3)ccc2Cl)n1 | -7%[9.24 µM] | -20% | 18 | 3% | -7%
CC(C)(C)OC(=O)N1CCC(c2c(C(=O)NCc3ccco3)cnn2-c2ccc(F)cc2F)CC1 | x | 23µM* | x | x | u
CCOC(=O)N1CCN(C(=O)c2cc(COc3c(F)cccc3F)on2)CC1 | 0% | u | 6 | 10% | u
CCCCC(=O)Nc1nnn(CCC)n1 | -9% | -1% | -7 | 3% | -4%

High-throughput results deposited in PubChem by National Center for Advancing Translational Sciences (NCATS).
